# Measurements as given in the supplement of paper PMC4022240.
# ± gives the standard deviation.
# T1: HaloTag-ATRX ADD domain (163-292)
# T1 chain: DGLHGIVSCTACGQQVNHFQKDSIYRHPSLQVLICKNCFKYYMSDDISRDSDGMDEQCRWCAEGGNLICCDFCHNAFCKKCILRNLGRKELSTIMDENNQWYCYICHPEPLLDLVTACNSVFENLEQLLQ
# Legend:
# Experiment in all cases: peptide microarray binding signal (635 nm), min-max normalized on array (fraction of array maximum); higher = stronger binding
# Details in all cases: peptide region: H3 20-32
# [1] = molecular target: T1, HaloTag-ATRX ADD domain (163-292)
# Summary of the method: (§1)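 For each library, binding signal was taken as the triplicate-spot mean intensity and then min-max scaled. Spots of histone 13-mer peptide–cellulose conjugates on nitrocellulose, printed in triplicate with a Cy3 tracer, were probed for 1 h at 4°C with either biotin-labelled HaloTag reader fusions (10 nM to 1 μM) and streptavidin-Alexa Fluor 647 or rabbit histone antibodies (1:10,000 to 1:2,000) and anti-rabbit Alexa 647. Readout at 635 nm came from an Axon GenePix 4000B.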
# [2] = molecular target: HaloTag-ING2 PHD (mouse Ing2 200-280)
# Summary of the method: as §1
# [3] = molecular target: anti-H3K4me3 antibody ab8580
# Summary of the method: as §1
# [4] = molecular target: anti-H3K9me3 antibody ab8898
# Summary of the method: as §1
# [5] = peptide modifications: H3K27me1 H3S28ph, binder concentration: 1:2,000 dilution
# [6] = peptide modifications: H3K27me1 H3S28ph, binder concentration: 1:10,000 dilution
# [7] = peptide modifications: H3K27me3, binder concentration: 1:2,000 dilution
# [8] = peptide modifications: H3K27me3, binder concentration: 1:10,000 dilution
# [9] = peptide modifications: H3R26cit H3K27ac, binder concentration: 1:2,000 dilution
# [10] = peptide modifications: H3R26cit H3K27ac, binder concentration: 1:10,000 dilution
# [11] = peptide modifications: H3R26cit H3K27me1, binder concentration: 1:2,000 dilution
# [12] = peptide modifications: H3R26cit H3K27me1, binder concentration: 1:10,000 dilution
# [13] = peptide modifications: H3K27me2, binder concentration: 1:2,000 dilution
# [14] = peptide modifications: H3K27me2, binder concentration: 1:10,000 dilution
# [15] = peptide modifications: H3K27me2 H3S28ph, binder concentration: 1:2,000 dilution
# [16] = peptide modifications: H3K27me2 H3S28ph, binder concentration: 1:10,000 dilution
# [17] = peptide modifications: H3K27ac H3S28ph, binder concentration: 1:2,000 dilution
# [18] = peptide modifications: H3K27ac H3S28ph, binder concentration: 1:10,000 dilution
# [19] = peptide modifications: H3K27me1, binder concentration: 1:2,000 dilution
# [20] = peptide modifications: H3K27me1, binder concentration: 1:10,000 dilution
# [21] = peptide modifications: H3K27ac, binder concentration: 1:2,000 dilution
# [22] = peptide modifications: H3K27ac, binder concentration: 1:10,000 dilution
# [23] = peptide modifications: H3K27me3 H3S28ph, binder concentration: 1:2,000 dilution
# [24] = peptide modifications: H3K27me3 H3S28ph, binder concentration: 1:10,000 dilution
binder,measurement,setting,value
LATKAARKSAPAT [H3 20-32 L A T K A A R Kme Sph A P A T],peptide microarray binding signal,"[1]; peptide modifications: H3K27me1 H3S28ph, binder concentration: 50 nM",0.00502 ± 0.00011
same,peptide microarray binding signal,"[1]; peptide modifications: H3K27me1 H3S28ph, binder concentration: 500 nM",0.00762 ± 0.00035
same,peptide microarray binding signal,"[2]; peptide modifications: H3K27me1 H3S28ph, binder concentration: 10 nM",0.0135 ± 0.00073
same,peptide microarray binding signal,"[2]; peptide modifications: H3K27me1 H3S28ph, binder concentration: 100 nM",0.0189 ± 0.00035
same,peptide microarray binding signal,[3]; [5],0.00485 ± 0.0004
same,peptide microarray binding signal,[3]; [6],0.00519 ± 0.00023
same,peptide microarray binding signal,[4]; [5],0.00263 ± 0.00013
same,peptide microarray binding signal,[4]; [6],0.00277 ± 0.00013
LATKAARKSAPAT [H3 20-32 L A T K A A R Kme3 S A P A T],peptide microarray binding signal,"[1]; peptide modifications: H3K27me3, binder concentration: 50 nM",0.00602 ± 0.00022
same,peptide microarray binding signal,"[1]; peptide modifications: H3K27me3, binder concentration: 500 nM",0.008 ± 0.00041
same,peptide microarray binding signal,"[2]; peptide modifications: H3K27me3, binder concentration: 10 nM",0.0119 ± 0.00027
same,peptide microarray binding signal,"[2]; peptide modifications: H3K27me3, binder concentration: 100 nM",0.0118 ± 0.00043
same,peptide microarray binding signal,[3]; [7],0.0112 ± 0.0008
same,peptide microarray binding signal,[3]; [8],0.00907 ± 0.0011
same,peptide microarray binding signal,[4]; [7],0.0533 ± 0.0049
same,peptide microarray binding signal,[4]; [8],0.0225 ± 0.0027
LATKAARKSAPAT [H3 20-32 L A T K A A Rcit Kac S A P A T],peptide microarray binding signal,"[1]; peptide modifications: H3R26cit H3K27ac, binder concentration: 50 nM",0.00486 ± 0.00011
same,peptide microarray binding signal,"[1]; peptide modifications: H3R26cit H3K27ac, binder concentration: 500 nM",0.0109 ± 0.00038
same,peptide microarray binding signal,"[2]; peptide modifications: H3R26cit H3K27ac, binder concentration: 10 nM",0.0232 ± 0.0013
same,peptide microarray binding signal,"[2]; peptide modifications: H3R26cit H3K27ac, binder concentration: 100 nM",0.0235 ± 0.0022
same,peptide microarray binding signal,[3]; [9],0.0101 ± 0.00075
same,peptide microarray binding signal,[3]; [10],0.00553 ± 0.0019
same,peptide microarray binding signal,[4]; [9],0.00415 ± 0.0003
same,peptide microarray binding signal,[4]; [10],0.00288 ± 4.3e-05
LATKAARKSAPAT [H3 20-32 L A T K A A Rcit Kme S A P A T],peptide microarray binding signal,"[1]; peptide modifications: H3R26cit H3K27me1, binder concentration: 50 nM",0.0118 ± 0.0037
same,peptide microarray binding signal,"[1]; peptide modifications: H3R26cit H3K27me1, binder concentration: 500 nM",0.011 ± 0.002
same,peptide microarray binding signal,"[2]; peptide modifications: H3R26cit H3K27me1, binder concentration: 10 nM",0.0174 ± 0.00085
same,peptide microarray binding signal,"[2]; peptide modifications: H3R26cit H3K27me1, binder concentration: 100 nM",0.0171 ± 0.0017
same,peptide microarray binding signal,[3]; [11],0.00427 ± 0.00087
same,peptide microarray binding signal,[3]; [12],0.00576 ± 0.00078
same,peptide microarray binding signal,[4]; [11],0.00346 ± 0.0001
same,peptide microarray binding signal,[4]; [12],0.002249 ± 2.1e-05
LATKAARKSAPAT [H3 20-32 L A T K A A R Kme2 S A P A T],peptide microarray binding signal,"[1]; peptide modifications: H3K27me2, binder concentration: 50 nM",0.00292 ± 6.9e-05
same,peptide microarray binding signal,"[1]; peptide modifications: H3K27me2, binder concentration: 500 nM",0.003238 ± 2.5e-05
same,peptide microarray binding signal,"[2]; peptide modifications: H3K27me2, binder concentration: 10 nM",0.00567 ± 0.00012
same,peptide microarray binding signal,"[2]; peptide modifications: H3K27me2, binder concentration: 100 nM",0.00581 ± 0.00013
same,peptide microarray binding signal,[3]; [13],0.00193 ± 6.9e-05
same,peptide microarray binding signal,[3]; [14],0.00205 ± 3.8e-05
same,peptide microarray binding signal,[4]; [13],0.00153 ± 0.00012
same,peptide microarray binding signal,[4]; [14],0.00144 ± 3.7e-05
LATKAARKSAPAT [H3 20-32 L A T K A A R Kme2 Sph A P A T],peptide microarray binding signal,"[1]; peptide modifications: H3K27me2 H3S28ph, binder concentration: 50 nM",0.00527 ± 0.00024
same,peptide microarray binding signal,"[1]; peptide modifications: H3K27me2 H3S28ph, binder concentration: 500 nM",0.0144 ± 0.00043
same,peptide microarray binding signal,"[2]; peptide modifications: H3K27me2 H3S28ph, binder concentration: 10 nM",0.0156 ± 0.00093
same,peptide microarray binding signal,"[2]; peptide modifications: H3K27me2 H3S28ph, binder concentration: 100 nM",0.0272 ± 0.0025
same,peptide microarray binding signal,[3]; [15],0.00985 ± 0.00073
same,peptide microarray binding signal,[3]; [16],0.00508 ± 0.00053
same,peptide microarray binding signal,[4]; [15],0.00619 ± 0.0012
same,peptide microarray binding signal,[4]; [16],0.0129 ± 0.0067
LATKAARKSAPAT [H3 20-32 L A T K A A R Kac Sph A P A T],peptide microarray binding signal,"[1]; peptide modifications: H3K27ac H3S28ph, binder concentration: 50 nM",0.00903 ± 0.00081
same,peptide microarray binding signal,"[1]; peptide modifications: H3K27ac H3S28ph, binder concentration: 500 nM",0.0153 ± 0.0002
same,peptide microarray binding signal,"[2]; peptide modifications: H3K27ac H3S28ph, binder concentration: 10 nM",0.0221 ± 0.0015
same,peptide microarray binding signal,"[2]; peptide modifications: H3K27ac H3S28ph, binder concentration: 100 nM",0.0405 ± 0.0074
same,peptide microarray binding signal,[3]; [17],0.00951 ± 0.0017
same,peptide microarray binding signal,[3]; [18],0.0101 ± 0.0017
same,peptide microarray binding signal,[4]; [17],0.00536 ± 0.0021
same,peptide microarray binding signal,[4]; [18],0.00277 ± 6.4e-05
LATKAARKSAPAT [H3 20-32 L A T K A A R Kme S A P A T],peptide microarray binding signal,"[1]; peptide modifications: H3K27me1, binder concentration: 50 nM",0.00455 ± 9.6e-05
same,peptide microarray binding signal,"[1]; peptide modifications: H3K27me1, binder concentration: 500 nM",0.00714 ± 0.00042
same,peptide microarray binding signal,"[2]; peptide modifications: H3K27me1, binder concentration: 10 nM",0.00961 ± 0.00022
same,peptide microarray binding signal,"[2]; peptide modifications: H3K27me1, binder concentration: 100 nM",0.0148 ± 0.00019
same,peptide microarray binding signal,[3]; [19],0.00402 ± 0.00028
same,peptide microarray binding signal,[3]; [20],0.00405 ± 0.00025
same,peptide microarray binding signal,[4]; [19],0.00231 ± 0.00014
same,peptide microarray binding signal,[4]; [20],0.00208 ± 3.9e-05
LATKAARKSAPAT [H3 20-32 L A T K A A R Kac S A P A T],peptide microarray binding signal,"[1]; peptide modifications: H3K27ac, binder concentration: 50 nM",0.00542 ± 6.7e-05
same,peptide microarray binding signal,"[1]; peptide modifications: H3K27ac, binder concentration: 500 nM",0.00819 ± 0.00035
same,peptide microarray binding signal,"[2]; peptide modifications: H3K27ac, binder concentration: 10 nM",0.013 ± 0.00049
same,peptide microarray binding signal,"[2]; peptide modifications: H3K27ac, binder concentration: 100 nM",0.0498 ± 0.05
same,peptide microarray binding signal,[3]; [21],0.00461 ± 0.00054
same,peptide microarray binding signal,[3]; [22],0.00508 ± 0.00032
same,peptide microarray binding signal,[4]; [21],0.00281 ± 0.00022
same,peptide microarray binding signal,[4]; [22],0.002652 ± 2.3e-05
LATKAARKSAPAT [H3 20-32 L A T K A A R Kme3 Sph A P A T],peptide microarray binding signal,"[1]; peptide modifications: H3K27me3 H3S28ph, binder concentration: 50 nM",0.00618 ± 0.00025
same,peptide microarray binding signal,"[1]; peptide modifications: H3K27me3 H3S28ph, binder concentration: 500 nM",0.0125 ± 0.00027
same,peptide microarray binding signal,"[2]; peptide modifications: H3K27me3 H3S28ph, binder concentration: 10 nM",0.0171 ± 0.0012
same,peptide microarray binding signal,"[2]; peptide modifications: H3K27me3 H3S28ph, binder concentration: 100 nM",0.037 ± 0.0095
same,peptide microarray binding signal,[3]; [23],0.0312 ± 0.0057
same,peptide microarray binding signal,[3]; [24],0.0191 ± 0.0066
same,peptide microarray binding signal,[4]; [23],0.104 ± 0.021
same,peptide microarray binding signal,[4]; [24],0.0474 ± 0.0052
